Assay outcomes as filed in PubChem.
BAZ2B inh: inhibitors of human BAZ2B bromodomain. Q9UIF8. AlphaScreen BAZ2B-H3K14Ac peptide displacement. Potency, µM (titrated, usually from 114 µM), hits mostly inhibitors. 360,000 tested, 4.4% active. AID 504333; further: nearly all actives have a fitted effect of over 60% in size
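AlphaScreen displacement: compounds (up to 110uM) incubated 30 min at room temperature with a preformed 50 nM BAZ2B/50 nM biotinylated H3K14Ac peptide complex in PBS pH 7.4 with Tween-20. Donor and acceptor beads at 10 ug/mL final added, 20 min light-protected before reading.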
HP1b chromo inh: HP1-beta chromodomain-methylated histone interaction inhibition; P83916; AlphaScreen HP1-beta / biotin-H3K9me3 peptide binding; Potency, µM (highest dose often 114 µM), hits mostly inhibitors; 390,000 tested, 0.56% active; further: nearly all actives have a fitted effect of over 70% in size
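Compound inhibition of the preformed complex between 50 nM HP1-beta and 50 nM biotinylated H3K9me3 peptide was read by AlphaScreen. Buffer was PBS pH 7.4 with 0.01% Tween-20. Incubations ran 30 min at room temperature, with 10 ug/mL donor/acceptor beads.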
JMJD2A Tudor: JMJD2A Tudor domain (human) inhibition | O75164 | AlphaScreen JMJD2A-Tudor / H3K4me3 peptide binding | Potency, µM (series often up to 114 µM), actives largely listed as inhibitors | 390,000 tested, 4.4% active | AID 504339; further: nearly all actives have a fitted effect of over 50% in size
12-LOX inh: blocks human arachidonate 12S-lipoxygenase; purified 12hLO, xylenol orange hydroperoxide absorbance; Potency, µM (doses to about 108 µM), most hits filed as inhibitors; 580,000 tested, 1.1% active; AID 1671190
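Hydroperoxide product was detected by ferrous iron/xylenol orange as the 573 to 405 nm absorbance ratio. Arachidonic acid at 40 uM (final) was turned over for 30 min at room temperature by 150 nM human 12hLO, pH 7.0 Hepes buffer, after 15 min compound preincubation.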
G9a inh: G9a (human) methyltransferase inhibition. 350,000 tested, 8.8% active. AID 504332. G9a H3K9 monomethylation, AlphaScreen, 2 h. Potency, µM (doses to about 102 µM), usual class: inhibitors; further: nearly all actives have a fitted effect of over 75% in size
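AlphaScreen read-out: biotin-H3K9 peptide (500 nM) methylation by 20 nM enzyme with 20 uM SAM, 2 h at room temperature after 15 min compound preincubation; anti-monomethyl H3K9 antibody plus donor/acceptor beads, 10 min dark.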
PLK1 PBD inh: PLK1 (human) polo-box domain binding inhibition; P53350; Plk1 PBD binding of FITC phosphopeptide, fluorescence polarization; Potency, µM, usual class: inhibitors; 360,000 tested, 2.8% active; further: series mostly up to about 57 µM; nearly all actives have a fitted effect of over 65% in size
Hits are given with their value; n = inactive; u = inconclusive; x = no result shown; [ ] = another dose, or the depositor's remark. In the library only some 9% were active in any assay of this set; here they are far more common. The call rests on the fitted dose curve; in most records, active means well fitted curve in the direction sought with a large enough effect; inconclusive means small, poorly fitted or top-dose-only effect, or another doubt; inactive means no such curve, though single readings can be large; an effect the other way counts as inactive or inconclusive.

SMILES | BAZ2B inh | HP1b chromo inh | JMJD2A Tudor | 12-LOX inh | G9a inh | PLK1 PBD inh
CCOc1cc(/C=C(\C#N)C(=O)Nc2ccccn2)ccc1O | n | n | n | u | 45µM | n
CCOc1ccc(N(CC(=O)Nc2ccc(C)cc2)S(C)(=O)=O)cc1 | u | n | n | n | x | n
COC(=O)c1cccc(-n2c(=O)n(Cc3ccccc3)c(=O)c3[nH]cnc32)c1C | n | n | n | n | 18µM | n
S=C1SCN(Cc2ccccn2)CN1Cc1ccco1 | 18µM | n | 6.3µM | u | 2.2µM | u
CC(C)NC(=O)/C(C#N)=C/c1ccc(C(=O)O)cc1 | x | x | x | 22µM | x | x
O=c1cc(CSc2ccc(Cl)cc2)nc(-c2ccccn2)[nH]1 | 28µM | n | 79µM | n | n | n
Cc1ccc(NCc2cccnc2)c(Br)c1 | 79µM | u | 3.2µM | u | 14µM | n
COc1cc(/C=C/C(=O)c2c(O)cc(C)oc2=O)ccc1O | x | x | x | n | x | x
CCOC(=O)c1c(NC(=O)CSc2nnnn2-c2ccccc2OCC)sc2c1CC(C)(C)NC2(C)C | n | n | n | n | 50µM | n
CC(=O)c1ccc(NC(=O)c2cccc(N3C(=O)c4ccccc4C3=O)c2)cc1 | n | n | n | x | 79µM | n
O=C(Nc1cccc(O)c1)c1ccc2c(c1)C(=O)N(Cc1ccco1)C2=O | n | n | n | n | x | n
O=C1OC(c2ccccc2)=NC12CC2c1ccc(Cl)cc1 (stereo not given) | n | n | n | n | n | 1.9µM
Cc1c(C(=O)O)nn(-c2cccc(C(F)(F)F)c2)c(=O)c1C#N | n | n | n | n | u | n
O=C1CCCCCCC(=O)[C@H](O)C[C@H](c2ccccc2)O1 | x | x | x | n | x | n
Clc1ccc2oc(-c3ccccc3)cc(=NCCCN3CCOCC3)c2c1 | u | n | n | 14µM | u | n
Cc1ccc(C(=O)Nc2nnc(NC(=S)Nc3ccccc3)s2)cc1 | n | n | n | 39.8µM | u | u
CN(Cc1ccccc1)Cc1c(O)ccc2ccccc12 | 79µM | u | 4µM | 0.79µM | 8.9µM | u
CCc1ccc(Nc2n[n+](C)c(-c3ccc(C(=O)O)cc3)s2)cc1 | n | x | x | x | n[12.7 µM] | x
O=C(NCCc1ccccc1)C1CCN(C(=O)Nc2ccccc2)CC1 | n | n | n | n | n | n
CSc1sc(C(=O)NCC2CC2)c2c1S(=O)(=O)N(C)c1ccccc1-2 | n | n | n | n | n | n
Cc1ccc(O)c(C2=NNC(c3ccc(Cl)cc3)C2)c1 (stereo not given) | u | n | n | n | x | n
Cc1nc(N)ncc1Sc1ccccc1 | n | n | n | n | x | n
COc1ccc(C(=O)N2c3ccccc3CC2C)cc1OC (stereo not given) | n | n | n[11.4 µM] | n | n | 26.7µM
S=c1[nH]nc(COc2ccccc2)n1/N=C/c1ccc(Cl)cc1Cl | n | n | n | n | u | u
Cc1cc(N2CCN(C(C(=O)O)c3c[nH]c4cc(Cl)ccc34)CC2)nc2ccccc12 (stereo not given) | x | x | x | 17.8µM | x | x
SMILES | BAZ2B inh | HP1b chromo inh | JMJD2A Tudor | 12-LOX inh | G9a inh | PLK1 PBD inh
O=C(O)CNc1nc(-c2ccccc2)c2cc([N+](=O)[O-])ccc2n1 | 79µM | n | n | n | 7.9µM | n
O=C(Nc1ccccc1C(=O)O)C1=NN=CC1 | n | u | n | n | 50µM | n
COc1cc(Cl)c(C)cc1NC(=O)COC(=O)CCc1nc2ccccc2c(=O)[nH]1 | n | n | n | u | 13µM | n
Cc1sc2nc(CSc3cccc(C(F)(F)F)c3)[nH]c(=O)c2c1C | n | n | u | n | n | n
C[C@H](c1ccccc1)N1C[C@H](COCc2ccccc2)Oc2cc(N3CCC[C@H]3CO)ccc2S1(=O)=O | x | x | x | 50.1µM | x | n
Cc1ccc(NCc2ccc(Cl)nc2)c(NCc2ccc(Cl)nc2)c1 | 35µM | n | n | u | 35µM | n
O=C(CCCCCn1c(=O)[nH]c2ccccc2c1=O)NCc1ccc(Cl)cc1 | n | n | n | u | n | x
Cc1cc(NC(=O)CS(=O)(=O)c2cn(Cc3cccc(F)c3)c3ccccc23)no1 | n | n | n | n | 14.1µM | n
Cc1ccc(COc2cccc(/C=N/NC(=O)c3nnn(-c4nonc4N)c3C)c2)cc1 | n | n | n | n | x | n
